# Assay outcomes: PubChem BioAssay, National Center for Advancing Translational Sciences (NCATS)
# Hits are enriched below; roughly 2.3% of the tested compounds scored in any of these assays.
# BCR signal inh = chronic active BCR signaling inhibition | actives 0.05% (n = 340,000) | Potency, µM (highest dose often 46.1 µM), actives largely listed as inhibitors | ABC-DLBCL IkBa-CBG/CBR reporter, luminescence ratio, 4 h; active = well fitted inhibition curve with a large enough effect in the signal ratio, with a control signal flat, not every such curve was filed as active; inconclusive = small, poorly fitted or top-dose-only effect, or effect the other way, or a change in a side signal; the % refers to the signal ratio
#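 Doxycycline induced both beetle luciferases in TMD8 lymphoma cells; IKK-driven degradation limits the IkappaBalpha-fused green signal, while red luminescence normalises for cell number and nonspecific effects. Compounds tested up to 46 uM, 4 hrs.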
# uPA surface inh = blocks generation of uPA at the cell surface; cell surface uPA generation assay, qHTS; Potency, µM (highest dose often 38.3 µM), hits mostly inhibitors; actives 0.31% (n = 330,000); AID 540303; active = well fitted inhibition curve with a large enough effect; inconclusive = small, poorly fitted or top-dose-only effect; inactive = no such curve, though single readings can be large or run the other way; tested in mouse RAW 264.7 cells; note: nearly all actives have a fitted effect of over 55% in size
# TDP43 rescue = rescues yeast growth from TDP-43 toxicity. TDP-43 expressing yeast growth rescue, BacTiter-Glo, 24 h. Potency, µM (series often up to 46.1 µM), usual class: activators. actives 1.8% (n = 410,000). AID 652104; note: nearly all actives have a fitted effect of over 50% in size
#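 Growth rescue of TDP-43-toxic yeast measured as ATP luminescence (BacTiter-Glo). Cells grown to mid-log in raffinose, induced in galactose at OD600=0.02, exposed to compound 24 hr at 30 deg C.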
# FUS suppressor = rescues growth of FUS-expressing yeast. S. cerevisiae FUS-expressing, growth rescue, OD600, 24 h. Potency, µM (doses to about 76.6 µM), most hits filed as activators. actives 0.24% (n = 390,000); note: nearly all actives have a fitted effect of over 55% in size
#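 Steps: raffinose overnight preculture; dilution to OD 0.005 in 2% galactose minimal medium; compound addition (concentration series); 24hr at 30C, 99% humidity; absorbance read at 600 nm.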
# aSyn yeast inh = rescues yeast growth from alpha-synuclein toxicity | actives 0.14% (n = 370,000) | Potency, µM (series often up to 46.1 µM), most hits filed as activators | Yeast expressing alpha-synuclein, growth rescue, BacTiter-Glo, 24 h; note: nearly all actives have a fitted effect of over 65% in size
#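 Readout is rescue of growth in alpha-synuclein-expressing yeast, so inhibitors of toxicity appear as activators. Growth after 24 hr at 30 deg C in galactose medium is quantified by luminescence.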
# Abeta yeast res = compounds reversing amyloid beta toxicity in yeast | yeast expressing A-beta42, growth rescue, OD600, 48 h; response scale: 0% DMSO, 100% iron-clioquinol control | Potency, µM (series often up to 46.1 µM), usual class: activators | actives 0.063% (n = 410,000) | AID 1347071; note: nearly all actives have a fitted effect of over 55% in size
#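 Yeast A-beta toxicity model in growth medium with pinned compounds, 48 h at 30 C; growth read as absorbance at 600 nm. Normalized to FeCl3/clioquinol equimolar mix (positive) and DMSO (negative).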
# Numbers stand for hits; 0 = inactive; ? = inconclusive; - = no result shown; [ ] = dose if it differs, or a comment. Unless noted, calls come from the whole dose curve; as a rule, active = well fitted curve in the direction sought with a large enough effect; inconclusive = small, poorly fitted or top-dose-only effect, or another doubt; inactive = no such curve, though single readings can be large; an effect the other way counts as inactive or inconclusive.
SMILES,BCR signal inh,uPA surface inh,TDP43 rescue,FUS suppressor,aSyn yeast inh,Abeta yeast res
CC(=O)Nc1ccc(/C=C2\CCc3ccccc3C2=O)cc1,0,0,35µM,0,0,0
O=C(c1cccc(F)c1)N1CCC(c2nc3ccccc3s2)CC1,0,0,12.6µM,0,0,0
CCOC(=O)[C@]12CCCC=C1N(CCC1=CCCCC1)C(=O)[C@H](CC(=O)NCCC(C)C)C2,-,-,25µM,0,0,0
Cc1c(NS(=O)(=O)c2ccccc2)cc(Cl)c(O)c1C,?,0,10µM,-,0,0
COc1ccc(-c2nnc(SCc3ccccc3F)o2)cc1,0,0,11µM,0,0,0
CCC(C)[C@H]1COCCS(=O)(=O)N1Cc1ccc(Br)cc1 (stereo partly specified),0,?,35µM,0,0,0
Cc1c(N(CC(=O)O)S(=O)(=O)c2ccccc2)c(=O)n(-c2ccccc2)n1C,0,-,0,0,0,0
Oc1ccc(N=Nc2ccc3c(c2)OCCO3)c2ncccc12,?,?,22µM,0,?,?
CN(C)CCn1cnc2c1c(=O)n(C)c(=O)n2C,0,0,0,-,0,0
Nc1c(C(=O)c2ccccc2)sc(Nc2ccc(Cl)c(Cl)c2)c1C(=O)Nc1ccccc1,?,-,0,0,-,0
O=C(c1cnn(C(=O)c2ccco2)c1)c1cc(F)ccc1O,0,0,28µM,0,0,0
O=[N+]([O-])c1ccc(N2CCN(c3ccccc3)CC2)nc1,?,0,0,0,0,0
CN(C)C1=NC[C@H](Cc2ccccc2)N1CCCC1CCCCC1,0,?,?,0,0,0
CCN(CC)C(=O)C1CCCc2c1[nH]c1ccc(Cl)cc21 (stereo unspecified),?,0,14µM,0,0,0
CCCCCn1c(CN2CCN(c3cccc(Cl)c3)CC2)nc2c1c(=O)n(C)c(=O)n2C,0,0,?,?,0,0
Cc1ccc(S(=O)(=O)N2C(=O)CCC2C(=O)N2CCN(C)CC2)cc1 (stereo unspecified),-,-,0,0,0,0
Cc1ccc(NS(=O)(=O)c2cccc3cccnc23)c(Br)c1,0,0,0,0,0,0
CC(=O)N1CCc2c(sc(NC(=O)CSc3ccccc3)c2-c2nc3ccccc3s2)C1,0,-,0,?,4µM,0
CCC1(C(=O)c2ccc(Cl)cc2)C2c3ccccc3OC(=O)C21C(=O)Nc1ccccc1 (stereo unspecified),?,0,0,-,14.1µM,0
CCOC(=O)C1CCN(C(=O)c2ccc3snnc3c2)CC1,0,0,0,0,0,0
CCOC(=O)c1sc(-c2ccc(F)cc2)cc1N,?,-,0,0,0,0
O=C(COC(=O)COc1ccc(Cl)cc1Cl)NC1CCCCCC1,0,0,0,0,0,0
O=C(CSc1ncnc2sccc12)NCc1ccc2c(c1)OCO2,0,0,16µM,0,?,0
COc1ccc(-c2csc(Nc3ccccc3)n2)cc1,?,0,10µM,0,0,?
CCCN(CCC)C(=O)CSc1c2c(nc3ccc(Cl)cc13)CCCC2,-,-,20µM,0,-,0
SMILES,BCR signal inh,uPA surface inh,TDP43 rescue,FUS suppressor,aSyn yeast inh,Abeta yeast res
COc1ccccc1CNc1nc2cc(-c3sccc3C)sc2c(=O)n1C,-,-,?,0,0,0
COc1ccccc1NC(=O)c1cc2ccc3cccnc3c2[nH]1,?,-,14µM,?,-,0
CCCOCC1CC2(SC(=Nc3ccc(C)cc3)NC2=O)C(=O)O1 (stereo unspecified),?,0,0,0,0,0
CC(=O)Oc1ccc(C(=O)Nc2ccc(C3(C#N)CCCC3)cc2)cc1,?,10µM,0,0,0,0
Cc1cccc(-n2c(=O)c3ccccc3n(Cc3ccccc3)c2=O)c1,-,-,22µM,0,-,0
N/C(=N\OC(=O)CCC1CCCC1)c1ccc(Br)cc1,0,0,6.3µM,-,0,0
O=C(c1ccc(S(=O)(=O)N2CCCC2)cc1)N1CCN(c2cccc(Cl)c2)CC1,0,?,?,-,0,0
O=S(=O)(Nc1cccc(C(F)(F)F)c1)c1ccc(-c2cnc(C3CC3)o2)cc1,-,-,25µM,0,-,0
COc1ccc(N(CC(=O)N2CCOCC2)S(C)(=O)=O)cc1Cl,0,0,0,0,0,0
O=C(COC(=O)c1cc(-c2ccccc2)nc2ccccc12)NC1CC1,0,0,35µM,?,0[1.84 µM],0
CCOCC(=O)N1CCN(c2cccc(Cl)c2)CC1,0,0,0,0,0,0
CCOC(=O)Cc1csc(NC(=O)c2ccc(Br)cc2)n1,?,?,13µM,0,0,0
O=C(CCc1nc2cccnc2n1Cc1cccs1)Nc1cccc(C(F)(F)F)c1,-,-,25µM,0,-,?
Cc1ccc(CN=c2c([N+](=O)[O-])nn(-c3cccc(C)c3)n2O)cc1,?,0,15.8µM,0,0,0
CCOC(=O)c1c(C)[nH]c(O)c1C=Nc1ccc(C(F)(F)F)cc1,?,0,3.2µM,0,0,0
CCCC(=O)c1ccc(OCc2cn(CC(=O)c3ccc(O)cc3)nn2)cc1,-,0,0,0,0,0
N/C(=N\OC(=O)CCC1CCCC1)c1cccc([N+](=O)[O-])c1,?,0,20µM,0,0,0
Cc1ccc(-c2cc(-c3ccccc3Cl)[nH]n2)c(O)c1,?,0,0,0,0,0
COc1cccc(-c2cccc(-c3nc(C(=O)NCc4ccc5c(c4)OCO5)cc4c3[C@H](CCO)N(S(=O)C(C)(C)C)C4)c2)c1 (stereo partly specified),-,-,0,20µM,0,0
Cc1cccc(NC(=S)N(CCCN2CCOCC2)Cc2ccco2)c1,0,0,0,0,0,0
CC1CCC(NC(=O)c2cc3c(Cl)nc4ccccc4c3s2)CC1 (stereo unspecified),-,-,0,0,-,0
CCOC(=O)c1cnc2ccc(OCC)cc2c1N1CCN(C)CC1,?,0,0,0,0,0
COCCNc1nc(Oc2cccc3ccccc23)c2sccc2n1,-,-,16µM,0,0,0
COc1ccccc1Cc1c(-c2ccc(OC)c(OC)c2)nc2c(C)cc(Br)cn12,-,-,18µM,?,0,0
CCCCCCOc1ccc(/C=C/C(=O)Nc2sc3c(c2C(=O)OC)CCC3)cc1OC,-,-,18µM,0,-,0
SMILES,BCR signal inh,uPA surface inh,TDP43 rescue,FUS suppressor,aSyn yeast inh,Abeta yeast res
COc1cc(OC)cc(C(=O)N=c2sc3ccccc3n2C)c1,0,0,0,0,0,0
Nn1c(SCc2cccc(C(F)(F)F)c2)nnc1-c1ccco1,0,0,0,0,0,0
O=C(Cn1nc(Cl)nc1Cl)c1ccc2c(c1)OCCO2,0,0,11.2µM,?,0,0
COc1ccc(C2CC(c3cccs3)=NN2C(=O)CSC2=NCCS2)cc1 (stereo unspecified),?,0,0,35.5µM,0,0
CC(=O)C1(O)C(C)CC2C3CCC4CC(O)CCC4(C)C3=CCC21C (stereo unspecified),0,0,0,0,0,0
Cc1cc(C)c(C)c(C(=O)c2ccccc2C(=O)O)c1C,?,0,0,0,?,0
